Measured values published in the supplement of paper PMC6555819.

Tested on: FXR:RXRa (NR concentration 270 nM, RXRa partner concentration 90 nM)
Assay: PBM binding z-score (relative to random genomic background probes); higher = stronger binding; sequences stand for … in GC…GCGATTGACAGCGTAGAATGAAGG
In short: (§1)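 Custom Agilent 4×180K protein-binding microarrays carried double-stranded probes. Their 34-nt variable regions held direct-repeat seeds, single-nucleotide variants, half-site ablations and random human genomic background sequences. Arrays were incubated 1 h with ligand-free nuclear receptor dimers in PBS pH 7.4, 2% milk, 0.02% Triton X-100, 1 mM DTT, 0.2 mg/mL BSA and 0.4 mg/ml salmon testes DNA. Antibodies against each partner (one per run) detected binding, and scanned fluorescence was regression-normalized. Binding z-scores use random background probes as reference.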

In order of falling PBM binding z-score:
1. CGTCCAAGGTCAAAGGTCACTGAAGAGATGACGG  8.77
2. CGTCCAAGGTCAAGGTCACTGAAAGAGACTCGAA  8.15
3. CAAACTAGGTCACGAGGTCAAAGTCCGCTTCCCG  7.24
4. CGTCCAAGGTCAGCAGGTCAGAGAAAGCGACGTG  6.51
5. CGTCCAAGGTCAATGCTAGCTCAGTGAAAGCATT  6.48
6. CCTGCTAGGTCAAGGGTCAGCTAAAGCAGCTCGC  6.02
7. GATACAGGGTCAGCTAGAGGTCAGAGTATGGAAA  6
8. ACTCGGAGGGCAAAGGTCAGAGCTACGCCAGTGA  5.79
9. CCTAGTGGGCCAAAGGTCATTGATTCCAATGCTC  5.47
10. TCATATAGGTTAAAGGTGAAAGTCGGTGTGGTAA  4.54
11. CGAACTAGGTCAAAGGACACTGAAAGGCGACGTA  4.53
12. AGAATGGGGTTAAGATCAGGGAAACAGAATACAT  4.23
13. TCTAGTTGGTCACGGAGGTCACACGCGACGGGTA  3.47
14. TCATATAGGTAATCAGGTGAAAGTCCGTAAGTTA  1.07
15. AGTCAAATTTCACTAGGTAACGTAAGATTCAGCT  -0.177
16. CGTCCAAGCTCAGCAGGTCAGTGAAAGCGACGTG  -0.394
17. CCTACTGGGCCAAGGTCTTTGATCAGTCAAAGCA  -0.503

Tested on: LXRa:RXRa (NR concentration 270 nM, RXRa partner concentration 90 nM)
Assay: as above
In short: as §1

In order of falling PBM binding z-score:
1. CGTCCAAGGTCAAAGGTCACTGAAGAGATGACGG  7.26
2. CAATCTAGGTCACAGAGGTCAAAGTCCGTGCGTA  7.04
3. CAAACTAGGTCACAGAGGTCAAAGTTCGTGCGTA  6.84
4. CGTCCAAGGTCAAAGGTCAGGGAAGAGATGACGG  6.78
5. TATACAGGGTCAAAGGGCAGAGTACGAATGTCGA  6.55
6. TCTAGTAGGTCACGGAGGTCACACACGACGGGTA  6.42
7. CAAACTAGGTCACCGGAAGGTCAAAGTTCGCATG  6.36
8. CGTCCAAGGTCAAGGTCACTGAAAGAGACTCGAA  6.19
9. CTAACTAGGTCACCGGAAGGTCAAAGTCCGCATG  6.17
10. CAAACTAGGTCACGAGGTCAAAGTCCGCTTCCCG  6
11. CAAAATAGGTCAAGGTCAAAGTCGGTTTGTGCCA  5.98
12. GATACAGGGTCAGCTAGAGGTCAGAGTATGGAAA  5.81
13. ACTAGCAGGTCAAGGGTCACTCAAGATTAGTCCG  5.73
14. CCAGACAGGTGAAAGGTCACTCAGTCTGGTACGC  5.49
15. GCTTCCGGGTCAAAGGTTATAGCATGAATAGAAT  5.48
16. CCTAGTGGGCCAAAGGTCATTGATTCCAATGCTC  5.18
17. ACTCGGAGGGCAAAGGTCAGAGCTACGCCAGTGA  5.11
18. ATATGTAGGTCAGGGTCATTCAGAAAGTAGGGAA  4.89
19. CCTGCTAGGTCAAGGGTCAGCTAAAGCAGCTCGC  4.62
20. CGTCCAAGGTCAATGCTAGCTCAGTGAAAGCATT  4.48
21. TCATATAGGTTAAAGGTGAAAGTCGGTGTGGTAA  4.09
22. CGTCCAAGGTCAGCAGGTCAGAGAAAGCGACGTG  4.01
23. ATCTCTAGGTTAAAGTTCAGTGAATCCCGAGGAT  3.76
24. TCTAGTTGGTCACGGAGGTCACACGCGACGGGTA  3.74
25. AGAATGGGGTTAAGATCAGGGAAACAGAATACAT  3.54
26. ACTCGGAGGACAGAGGTCAGAGCTACGCCAGTGA  3.27
27. CGTCCAAGGTCAGCAGGTGAGTGAAAGCGACGTG  3.02
28. CGAACTAGGTCAAAGGCCAGTGAAAGGCGACGTA  2.92
29. CGAACTAGGTCAAAGGACACTGAAAGGCGACGTA  2.6
30. TCATATAGGTAATAAAGGTGAAAGTCGGCATCTA  2.15
31. CCGACTGGGGCAAAGGTTACGATACTCAGTACGA  1.6
32. TCAGATAGGTAAAGGTGAAAGTCGAACGATATGA  1.49
33. TCATATAGGTAATCAGGTGAAAGTCCGTAAGTTA  0.945
34. CATACACGGTCAGCTAGGCCAGAGTAGGGACGGC  0.294
35. AGTCAAATTTCACTAGGTAACGTAAGATTCAGCT  -0.14
36. CCTACTGGGCCAAAAAGGCCATTGATGCCGATAA  -0.247
37. CCTACTGGGCCAAGGTCTTTGATCAGTCAAAGCA  -0.304
38. CGTCCAAGCTCAGCAGGTCAGTGAAAGCGACGTG  -0.404
39. TAGCCTAGGTTATGCGGGCCAGTATAGTGTCGGC  -0.497

Tested on: LXRa homodimer (NR concentration 270 nM)
Assay: as above
In short: as §1

In order of falling PBM binding z-score:
1. CAAACTAGGTCACAGAGGTCAAAGTTCGTGCGTA  7.98
2. CAATCTAGGTCACAGAGGTCAAAGTCCGTGCGTA  7.96
3. CAAACTAGGTCACCGGAAGGTCAAAGTTCGCATG  5.74
4. CTAACTAGGTCACCGGAAGGTCAAAGTCCGCATG  5.51
5. TCTAGTAGGTCACGGAGGTCACACACGACGGGTA  5.23
6. CAAACTAGGTCACGAGGTCAAAGTCCGCTTCCCG  5.08
7. CAAAATAGGTCAAGGTCAAAGTCGGTTTGTGCCA  4.65
8. CGTCCAAGGTCAAAGGTCACTGAAGAGATGACGG  4.53
9. CCTAGTGGGCCAAAGGTCATTGATTCCAATGCTC  3.76
10. GATACAGGGTCAGCTAGAGGTCAGAGTATGGAAA  3.45
11. ATCTCTAGGTTAAAGTTCAGTGAATCCCGAGGAT  3.34
12. CGTCCAAGGTCAAAGGTCAGGGAAGAGATGACGG  3.32
13. TATACAGGGTCAAAGGGCAGAGTACGAATGTCGA  3.16
14. TCTAGTTGGTCACGGAGGTCACACGCGACGGGTA  2.9
15. CCAGACAGGTGAAAGGTCACTCAGTCTGGTACGC  2.57
16. CGTCCAAGGTCAAGGTCACTGAAAGAGACTCGAA  2.24
17. ACTAGCAGGTCAAGGGTCACTCAAGATTAGTCCG  2.16
18. ATATGTAGGTCAGGGTCATTCAGAAAGTAGGGAA  1.68
19. ACTCGGAGGGCAAAGGTCAGAGCTACGCCAGTGA  1.08
20. TCATATAGGTTAAAGGTGAAAGTCGGTGTGGTAA  0.882
21. CGTCCAAGGTCAGCAGGTCAGAGAAAGCGACGTG  0.793
22. TCATATAGGTAATAAAGGTGAAAGTCGGCATCTA  0.741
23. AGAATGGGGTTAAGATCAGGGAAACAGAATACAT  0.59
24. ACTCGGAGGACAGAGGTCAGAGCTACGCCAGTGA  0.56
25. GCTTCCGGGTCAAAGGTTATAGCATGAATAGAAT  0.542
26. CCTGCTAGGTCAAGGGTCAGCTAAAGCAGCTCGC  0.429
27. TCATATAGGTAATCAGGTGAAAGTCCGTAAGTTA  0.314
28. CGTCCAAGGTCAATGCTAGCTCAGTGAAAGCATT  0.31
29. CGAACTAGGTCAAAGGACACTGAAAGGCGACGTA  0.187
30. CATACACGGTCAGCTAGGCCAGAGTAGGGACGGC  -0.0294
31. AGTCAAATTTCACTAGGTAACGTAAGATTCAGCT  -0.0488
32. CCGACTGGGGCAAAGGTTACGATACTCAGTACGA  -0.076
33. CCTACTGGGCCAAAAAGGCCATTGATGCCGATAA  -0.15
34. TCAGATAGGTAAAGGTGAAAGTCGAACGATATGA  -0.219
35. CGTCCAAGGTCAGCAGGTGAGTGAAAGCGACGTG  -0.383
36. CGTCCAAGCTCAGCAGGTCAGTGAAAGCGACGTG  -0.449
37. CGAACTAGGTCAAAGGCCAGTGAAAGGCGACGTA  -0.479
38. CCTACTGGGCCAAGGTCTTTGATCAGTCAAAGCA  -0.544
39. TAGCCTAGGTTATGCGGGCCAGTATAGTGTCGGC  -0.618
